Hits are enriched below; roughly 12% of the tested compounds scored in any of these assays.
NS1 function inh = influenza NS1 inhibition. Potency, µM (titrated, usually from 46.1 µM), inactives show top-dose activity, positive = more growth. 270,000 compounds, 0.4% hits; calls by dose curve; further: actives are rising curves; nearly all actives have a fitted effect of over 50% in size
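A cell-based growth assay was used: compounds that relieve NS1-induced slow growth of budding yeast raise OD600. Assay medium was yeast nitrogen base with ammonium sulphate and -URA supplement, pH 6.0, with 2% galactose.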
AMA1 RON2 block = disrupts binding of P. falciparum AMA1 to RON2; AlphaScreen AMA1-biotinylated RON2 peptide binding; Potency, µM (highest dose often 58.2 µM), inactives show at the highest dose activity change, negative = inhibition, actives largely listed as inhibitors; 360,000 compounds, 0.2% hits;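 further: 0% = vehicle wells and -100% = peptide control; nearly all actives have a fitted effect of over 45% in size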
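AMA1 (3D7) with his tag at 25 nM final met compounds first, then biotinylated RON2 peptide at 25 nM; detection used donor plus acceptor beads, 10 µg/mL apiece, read by AlphaScreen after 30 min at room temperature.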
Pf growth 48h = P. falciparum growth inhibition at 48 hours (one generation); 310,000 compounds, 5.9% hits; Potency, µM (series often up to 28.7 µM), for inactives: top-dose activity change, negative = inhibition, usual class: inhibitors; AID 504832; P. falciparum luciferase growth in erythrocytes, 48 h; further: on the % scale 0 is the no-effect control and ±100 the full control effect
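First compound was added to culture medium, then infected red cells at 0.1% parasitemia and 2% hematocrit (final). After incubation at 37 C under 5% CO2, luciferase detection reagent was dispensed and light output recorded.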
HCV inh = blocks hepatitis C virus; Huh7.5.1 HCVcc-Cre infection, luciferase reporter, 44 h; AID 651820; 340,000 compounds, 3.4% hits; Potency, µM (top dose mostly 41.8 µM), without a hit: top-dose activity change, negative = inhibition, most hits filed as inhibitors; further: on the % scale 0 is the no-effect control and ±100 the full control effect
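Compounds are dispensed onto cells plated 4 h earlier at 1,000 per well, with HCVcc-Cre virus (about 0.5 moi) added next. Following 44 h of culture, luminescent signal is measured for 15 sec after 15 min with substrate at room temperature.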
SARS PLpro yeast = SARS-CoV PLP inhibition in yeast; S. cerevisiae expressing SARS-CoV PLpro, growth rescue; Potency, µM (highest dose often 32.9 µM), without a hit: at the highest dose activity, positive = growth rescue, actives largely listed as activators; 330,000 compounds, 0.19% hits; calls by dose curve; further: 0% is about no effect; nearly all actives have a fitted effect of over 55% in size
Pf growth 96h = P. falciparum growth inhibition at 96 hour, primary screen for plastid delayed-death inhibitors; P. falciparum luciferase reporter growth, 96 h; Potency, µM (doses to about 28.7 µM), without a hit: at the top dose activity change, negative = inhibition, most hits filed as inhibitors; 320,000 compounds, 6.9% hits; further: on the % scale 0 is the no-effect control and ±100 the full control effect
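Cell-based qHTS: luciferase-tagged P. falciparum in erythrocytes (2% hematocrit, 0.05% parasitemia final) incubated with compounds for 96 hours, 37 C, 5% CO2; luciferase detection reagent then added and luminescence measured.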
Active calls of the source: *; [ ] = another dose, or the depositor's remark. Unless noted, the call rests on the fitted dose curve; in most records, active means well fitted curve in the direction sought with a large enough effect; inconclusive means small, poorly fitted or top-dose-only effect, or another doubt; inactive means no such curve, though single readings can be large; an effect the other way counts as inactive or inconclusive. Potency means the concentration at half of the fitted maximal effect.

`CCOc1ccc(-c2nnc(SCC(=O)Nc3ccc4c(c3)c3ccccc3n4CC)n2N)cc1` gave NS1 function inh 21%, AMA1 RON2 block inconclusive, Pf growth 48h -44%, HCV inh 4µM*, SARS PLpro yeast -10% and Pf growth 96h inconclusive.
For CC(=O)N1c2ccc(S(=O)(=O)N3CCCC3)cc2CC1C(=O)NCc1ccccc1F (stereo unspecified) the results were NS1 function inh -6%, AMA1 RON2 block -8%, Pf growth 48h -5%, HCV inh 6%, SARS PLpro yeast 2% and Pf growth 96h inconclusive.
`Cc1ccc(-c2nnc(SCC(=O)NCC3CCCO3)nc2-c2ccc(C)cc2)cc1` (stereo unspecified) gave AMA1 RON2 block -17%, Pf growth 48h 15µM*, HCV inh -3%, SARS PLpro yeast 9% and Pf growth 96h inconclusive.
O=C(NCCCN1CCOCC1)c1ccc2c(c1)N(Cc1ccccc1F)C(=O)c1ccccc1S2=O (stereo unspecified) was read as NS1 function inh -2%, AMA1 RON2 block 12%, Pf growth 48h -24%, HCV inh -13%, SARS PLpro yeast 6% and Pf growth 96h 15µM*.
Screening Cc1ccc(C)c2[nH]c(=O)c(CCNC(=O)c3ccc(S(=O)(=O)N4CCCC4)cc3)cc12 returned NS1 function inh 9%, AMA1 RON2 block -9%, Pf growth 48h 12µM*, HCV inh inconclusive, SARS PLpro yeast 1% and Pf growth 96h inconclusive.
For O=C(NN=C1CCCC1)c1cccc(Br)c1 the results were NS1 function inh -1%, AMA1 RON2 block 50%, Pf growth 48h 7%, HCV inh -8%, SARS PLpro yeast -6% and Pf growth 96h 15%.
For COc1ccc(CN(C)c2ncnc3sccc23)c(OC)c1OC the results were NS1 function inh -2%, AMA1 RON2 block 2%, Pf growth 48h 13µM*, HCV inh 11µM*, SARS PLpro yeast 2% and Pf growth 96h inconclusive.
`O=c1c2ccccc2nc(/C=C/c2cc(Br)ccc2O)n1CCO` gave AMA1 RON2 block 8% and HCV inh 14µM*.
O=S(=O)(NCCN1CCOCC1)c1cc(Cl)ccc1Cl was read as NS1 function inh 1%, AMA1 RON2 block 5%, Pf growth 48h 2%, HCV inh 16%, SARS PLpro yeast 11% and Pf growth 96h 6.6µM*.
c1ccc(-c2ccccc2OCCCCn2ccnc2)cc1 was read as NS1 function inh -34%, AMA1 RON2 block inconclusive, Pf growth 48h 12µM*, HCV inh -11%, SARS PLpro yeast 2% and Pf growth 96h inconclusive.
Cc1cc(NC(=O)CSc2nc3c(c(=O)n2-c2ccccc2)SC(C)C3)no1 (stereo unspecified) was read as NS1 function inh -8%, AMA1 RON2 block 5%, Pf growth 48h inconclusive, HCV inh 19%, SARS PLpro yeast 4% and Pf growth 96h 4.1µM*.
`O=C(COC(=O)c1cccc2c1C(=O)c1ccccc1C2=O)NC1CCCCC1` gave NS1 function inh -25%, AMA1 RON2 block -24%, Pf growth 48h inconclusive, HCV inh inconclusive, SARS PLpro yeast -2% and Pf growth 96h inconclusive.
`CC(=O)c1c(C)nc(-c2ccccc2)nc1NC(=O)C(C)C` gave NS1 function inh -1%, AMA1 RON2 block -2%, HCV inh 17% and SARS PLpro yeast 12%.
Screening COc1cccc2cc(-c3nc(-c4cccs4)cs3)c(=O)oc12 returned NS1 function inh -5%, AMA1 RON2 block 21%, Pf growth 48h 34%, HCV inh 2%, SARS PLpro yeast 4% and Pf growth 96h inconclusive.
Screening Nc1ncc(Br)cc1S(=O)(=O)NCCC(=O)N1CCN(c2ccccn2)CC1 returned NS1 function inh -24%, AMA1 RON2 block 13%, Pf growth 48h 12µM*, HCV inh 27%, SARS PLpro yeast 0% and Pf growth 96h 6%.
CCOC(=O)CNC(=S)N1CCn2c(nc3ccccc32)C1 was read as AMA1 RON2 block 9%, Pf growth 48h -4%, HCV inh -9%, SARS PLpro yeast 6% and Pf growth 96h inconclusive.
`OCCC1CN(Cc2ccc3c(c2)CCO3)CCN1C1CCCC1` (stereo unspecified) gave NS1 function inh 1%, AMA1 RON2 block -13%, Pf growth 48h 14%, HCV inh -10%, SARS PLpro yeast 0% and Pf growth 96h 38%.
Screening CSc1ccccc1C(=O)N(C)C(c1ccccc1)c1ccccc1 returned NS1 function inh -34%, AMA1 RON2 block 7%, Pf growth 48h inconclusive, HCV inh inconclusive, SARS PLpro yeast -8% and Pf growth 96h 10µM*.
Screening CCOC(=O)N1CCN(C(=O)CSc2ccc(-c3cccc(OC)c3)nn2)CC1 returned AMA1 RON2 block 3%, Pf growth 48h -30%, HCV inh -19%, SARS PLpro yeast -2% and Pf growth 96h -29%.
CC1CN(CC(=O)NCc2ccc(Cl)cc2)CC(C)O1 (stereo unspecified) was read as NS1 function inh 0%, AMA1 RON2 block 58%, Pf growth 48h 6%, HCV inh 6%, SARS PLpro yeast 2% and Pf growth 96h 19%.
`COc1ccc(-c2csc(C(C#N)=C(O)CSc3nccn3C)n2)cc1OC` gave AMA1 RON2 block 10% and HCV inh -15%.
COc1ccc(C[C@@H](N)c2ccc(OC)cc2)cc1 was read as NS1 function inh -6%.
For COc1ccc(/C=C2\CN(Cc3ccccc3)C/C(=C\c3ccc(OC)c(O)c3)C2=O)cc1O the results were NS1 function inh 15%, AMA1 RON2 block -9%, Pf growth 48h 3.3µM*, HCV inh 6.3µM*, SARS PLpro yeast 4% and Pf growth 96h 3.7µM*.
For Nc1cc(=O)nc(SCC(=O)Nc2ccccc2Cl)n1-c1ccccc1 the results were AMA1 RON2 block 14%, Pf growth 48h 2%, HCV inh 4%, SARS PLpro yeast 4% and Pf growth 96h 34%.
For COC(=O)CN(C#N)c1nc(NC(C)C)nc(OC)n1 the results were NS1 function inh 6%, AMA1 RON2 block 9%, Pf growth 48h 0%, HCV inh -5%, SARS PLpro yeast 10% and Pf growth 96h inconclusive.
COc1cc(/C=C/C(=O)Nc2nnc(CC(C)(C)C)s2)cc(OC)c1OC was read as NS1 function inh -1%, AMA1 RON2 block 9%, Pf growth 48h 8%, HCV inh -5%, SARS PLpro yeast 20% and Pf growth 96h 48%.

Screens from PubChem.
